CIT2-GFP yeast: alters CIT2-GFP fluorescence in TOR pathway yeast screen | S. cerevisiae CIT2-GFP strain, flow cytometry, 3 h; 100 means same as DMSO wells | actives 0.065% (n = 320,000) | GFP response vs DMSO, % at 10 µM;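 active means GFP response relative to DMSO above a set limit, near the screen mean plus 3 SD, cut at about 150% in these data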;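 further: ratio of well median GFP fluorescence to mean of DMSO wells on the plate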
RPL19A-GFP yeast: alters RPL19A-GFP fluorescence in TOR pathway yeast screen; actives 0.3% (n = 330,000); S. cerevisiae RPL19A-GFP strain, flow cytometry, 3 h; hits give low values; percent response vs DMSO, % at 10 µM;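 active means percent response vs DMSO below 50%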;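 further: median channel GFP fluorescence of the barcoded RPL19A-GFP strain; ratio of sample median GFP to plate DMSO average so 100% = DMSO; lower means less RPL19A-GFP as with rapamycin TOR inhibition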
VLA-4 inh: inhibition in a human VLA-4 binding assay; VLA-4 expressing cells, ligand binding flow cytometry; inhibition, % (about 7 µM as worked out from the volumes in the protocol); actives 0.2% (n = 330,000); AID 2557; in the data active means inhibition above about 50%
Target sequence (P13612 whole entry, looked up): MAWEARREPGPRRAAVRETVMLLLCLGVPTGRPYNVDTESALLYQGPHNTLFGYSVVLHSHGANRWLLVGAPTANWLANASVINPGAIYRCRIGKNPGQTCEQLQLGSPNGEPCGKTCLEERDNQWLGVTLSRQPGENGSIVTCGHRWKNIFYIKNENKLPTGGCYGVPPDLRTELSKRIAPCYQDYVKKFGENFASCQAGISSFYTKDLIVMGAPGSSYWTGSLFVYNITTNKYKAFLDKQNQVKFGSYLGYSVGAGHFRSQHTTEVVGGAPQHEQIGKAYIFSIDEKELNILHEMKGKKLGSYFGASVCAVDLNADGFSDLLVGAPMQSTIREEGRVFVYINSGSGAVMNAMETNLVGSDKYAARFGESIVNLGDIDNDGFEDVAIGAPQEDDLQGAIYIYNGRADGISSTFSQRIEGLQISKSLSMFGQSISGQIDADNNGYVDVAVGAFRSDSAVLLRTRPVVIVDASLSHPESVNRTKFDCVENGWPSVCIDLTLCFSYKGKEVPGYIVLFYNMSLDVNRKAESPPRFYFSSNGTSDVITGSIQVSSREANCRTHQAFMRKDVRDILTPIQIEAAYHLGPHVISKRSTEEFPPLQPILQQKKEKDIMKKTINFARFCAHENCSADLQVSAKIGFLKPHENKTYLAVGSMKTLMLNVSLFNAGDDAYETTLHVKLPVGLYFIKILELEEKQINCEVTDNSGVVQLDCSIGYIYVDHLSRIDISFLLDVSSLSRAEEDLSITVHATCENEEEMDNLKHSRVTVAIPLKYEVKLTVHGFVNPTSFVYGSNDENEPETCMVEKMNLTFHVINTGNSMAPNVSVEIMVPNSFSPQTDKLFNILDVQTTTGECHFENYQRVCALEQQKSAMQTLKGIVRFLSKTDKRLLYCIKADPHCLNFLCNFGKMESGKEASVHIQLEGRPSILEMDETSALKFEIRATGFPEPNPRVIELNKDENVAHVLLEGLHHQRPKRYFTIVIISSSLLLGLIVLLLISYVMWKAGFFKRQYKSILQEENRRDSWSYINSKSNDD
MEP2 TOR yeast: alters MEP2-GFP fluorescence in TOR pathway yeast screen; S. cerevisiae MEP2-GFP strain, flow cytometry GFP, 3 h; 100% = DMSO control level; GFP response vs DMSO, % at 10 µM; actives 0.51% (n = 330,000);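 active means GFP response versus DMSO above a set limit, roughly screen mean plus 3 SD, cut at about 180% in these data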;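 further: median GFP fluorescence of the barcode-gated MEP2-GFP cells per well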
LAP4-GFP MLPCN: yeast TOR pathway LAP4-GFP modulation; S. cerevisiae LAP4-GFP multiplex, flow cytometry GFP, 3 h; median GFP as percent of DMSO wells; GFP response vs DMSO, % at 10 µM; actives 0.34% (n = 320,000); AID 2023;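 active means GFP response vs DMSO above a set limit, about the screen mean plus 3 SD, cut at about 150% in these data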
AGP1 TOR yeast: yeast TOR pathway AGP1-GFP modulation | S. cerevisiae AGP1-GFP multiplex flow cytometry, 3 h; GFP as percent of DMSO wells | GFP response vs DMSO, % at 10 µM | actives 0.02% (n = 320,000);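 active means GFP response relative to DMSO above a set limit, near screen average plus 3 SD, cut at about 150% in these data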;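 further: median GFP channel fluorescence of the gated AGP1 strain per well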
LAP4-GFP pick2: second confirmation of modulators of TOR reporter LAP4-GFP in yeast. shares compounds with LAP4-GFP MLPCN. S. cerevisiae LAP4-GFP strain, flow cytometry GFP, 3 h. GFP response vs DMSO, % at 10 µM. actives 20% (n = 590). AID 2621;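 active means GFP signal as percent of the solvent control above about 150%, meaning raised reporter expression, limit read from the data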;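 further: ratio of well median GFP fluorescence to plate DMSO mean so 100% = DMSO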
MEP2 cherry2: reconfirmed MEP2-GFP TOR pathway modulator in yeast. S. cerevisiae MEP2-GFP strain, flow cytometry GFP, 3 h. actives 10% (n = 590). shares compounds with LAP4-GFP MLPCN. AID 2622. GFP response vs DMSO, % at 10 µM;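 active means GFP signal above 150% of the solvent control wells, that is a rise of more than half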;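 further: median channel GFP fluorescence of all gated yeast cells per well; ratio of median GFP to plate DMSO average so 100% = DMSO level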
RPL19A GFP CP2: reconfirmed modulator of RPL19A-GFP TOR reporter in yeast. shares compounds with LAP4-GFP MLPCN. S. cerevisiae RPL19A-GFP strain, flow cytometry GFP, 3 h; hits give low values; 100% means same as DMSO wells. GFP response vs DMSO, % at 10 µM. actives 3% (n = 590). AID 2623;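 active means under 65% GFP response relative to DMSO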;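 further: median GFP channel fluorescence per well over the all cells gate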
CIT2-GFP pick2: yeast CIT2-GFP TOR reporter modulation, second cherry pick; shares compounds with LAP4-GFP MLPCN; S. cerevisiae CIT2-GFP strain, flow cytometry GFP, 3 h; DMSO control wells read 100%; GFP response vs DMSO, % at 10 µM; actives 8% (n = 590);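 active means GFP response vs DMSO above about 150%, limit read from the data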;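 further: median green fluorescence per well over all gated yeast cells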
AGP1 GFP CP2: yeast AGP1-GFP TOR reporter modulation, second cherry pick. shares compounds with LAP4-GFP MLPCN. S. cerevisiae AGP1-GFP strain, flow cytometry GFP, 3 h. percent response vs DMSO, % at 10 µM. 590 tested, under 10 active. AID 2643;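 active means over 150 percent of DMSO response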;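 further: median GFP channel fluorescence over all cells without mother daughter split; sample median GFP divided by mean DMSO control so 100% equals DMSO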
Yeast autofluor: yeast s288c autofluorescence artifact, counter-screen; shares compounds with LAP4-GFP MLPCN; S. cerevisiae s288c, 520 nm autofluorescence, flow cytometry, 3 h; hits give high values; zero means same as solvent-only cells; fluorescence change (kMESF span) at 33 µM; 610 tested, under 10 active; AID 2757;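 active means fluorescence span over the dose series, or activity score, above about 33, limit read from the data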
* marks the source's active call; other numbers are inactive results; / = no result given; [ ] = remark or other dose. Hits are enriched below; roughly 1.1% of the tested compounds scored in any of these assays.

SMILES | CIT2-GFP yeast | RPL19A-GFP yeast | VLA-4 inh | MEP2 TOR yeast | LAP4-GFP MLPCN | AGP1 TOR yeast | Yeast autofluor | others
CC(=O)c1cn(CC(=O)Nc2ccccc2F)c2ccccc12 | 97 | 104 | 24 | 104 | 103 | 101 | /
CCN(CC(=O)Nc1c(F)cccc1F)C(=O)c1ccc(NC(=O)CC2SC(N3CCCC3)=NC2=O)cc1 (stereo not drawn) | 98 | 87 | 0 | 88 | 95 | 91 | /
N/C(Cc1ccc(Cl)cc1Cl)=N\OC(=O)Cc1cccs1 | 103 | 104 | 1 | 103 | 101 | 107 | /
Cc1cc(-c2cc(C(=O)NCc3ccccc3)on2)nc(S(C)(=O)=O)n1 | 88 | 95 | -8 | 98 | 103 | 97 | / | LAP4-GFP pick2=102;MEP2 cherry2=98;RPL19A GFP CP2=101;CIT2-GFP pick2=101;AGP1 GFP CP2=99
CCOC(=O)C1=C(COC(=O)CNC(=O)c2ccc(C)cc2)NC(=O)NC1C (stereo not drawn) | 85 | 62 | -12 | 87 | 82 | 88 | / | LAP4-GFP pick2=98;MEP2 cherry2=98;RPL19A GFP CP2=99;CIT2-GFP pick2=104;AGP1 GFP CP2=101
c1ccc(-c2csc(Nc3cccnc3)n2)nc1 | 95 | 94 | -1 | 104 | 114 | 94 | 0 | LAP4-GFP pick2=99;MEP2 cherry2=105;RPL19A GFP CP2=102;CIT2-GFP pick2=102;AGP1 GFP CP2=99
O=C(Oc1ccnc2cc(Cl)ccc12)N1CCOCC1 | 104 | 101 | -3 | 108 | 99 | 95 | 0 | LAP4-GFP pick2=100;MEP2 cherry2=98;RPL19A GFP CP2=99;CIT2-GFP pick2=97;AGP1 GFP CP2=99
Cc1ccc(S(=O)(=O)/N=C(/Nc2ccc(F)cc2F)c2ccc(F)cc2)cc1 | 100 | 99 | 14 | 110 | 94 | 90 | /
CC1CCC(C(C)C)C(OP(=O)(c2ccc(N(C)C)cc2)C(O)c2cccnc2)C1 (stereo not drawn) | 234*[may fluoresce green] | 119 | -23 | 232*[may fluoresce green] | 150 | 113 | / | LAP4-GFP pick2=95;MEP2 cherry2=108;RPL19A GFP CP2=102;CIT2-GFP pick2=106;AGP1 GFP CP2=103
Cc1ccnc2c1ccc1ccccc12 | 90 | 90 | 8 | 94 | 86 | 84 | /
CC(C)(C)C1CCC(=NNC(=O)CC(=O)NCc2ccccc2)CC1 (stereo not drawn) | 107 | 99 | -7 | 100 | 93 | 99 | /
O=C(/C=C/c1ccccc1Cl)c1ccccc(=O)c1O | 95 | 63 | 27 | 160 | 146 | 33 | 16 | LAP4-GFP pick2=162*;MEP2 cherry2=222*;RPL19A GFP CP2=76;CIT2-GFP pick2=145;AGP1 GFP CP2=77
c1coc(C2Nc3cccc4cccc(c34)N2)c1 | 103 | 95 | 1 | 100 | 103 | 101 | /
O=C(CSc1nnc(CNC(=O)c2c(F)cccc2F)o1)NCc1ccccc1Cl | 93 | 97 | 11 | 92 | 92 | 95 | /

Screening data as filed in PubChem BioAssay.
